Data published in PubChem BioAssay (EPA / NIEHS).
Inconclusive results are not listed. Calls of active or inactive are those of the source. The calls were made as follows: active = hit-call score of the fitted dose curve at least 0.9, where 1 is the maximum; inconclusive = response in the unintended direction; inactive = score below 0.9.

What was measured:
[1] = molecular target: Cellular tumor antigen p53 (Homo sapiens) (UniProt P04637); assay: TOX21_p53_BLA_p2_ratio: Tox21 HCT-116 p53 Agonism Beta-lactamase Assay, Ratio, Phase 2 (AID 2283592)
Cellular tumor antigen p53 (Homo sapiens), sequence (P04637 whole entry, looked up): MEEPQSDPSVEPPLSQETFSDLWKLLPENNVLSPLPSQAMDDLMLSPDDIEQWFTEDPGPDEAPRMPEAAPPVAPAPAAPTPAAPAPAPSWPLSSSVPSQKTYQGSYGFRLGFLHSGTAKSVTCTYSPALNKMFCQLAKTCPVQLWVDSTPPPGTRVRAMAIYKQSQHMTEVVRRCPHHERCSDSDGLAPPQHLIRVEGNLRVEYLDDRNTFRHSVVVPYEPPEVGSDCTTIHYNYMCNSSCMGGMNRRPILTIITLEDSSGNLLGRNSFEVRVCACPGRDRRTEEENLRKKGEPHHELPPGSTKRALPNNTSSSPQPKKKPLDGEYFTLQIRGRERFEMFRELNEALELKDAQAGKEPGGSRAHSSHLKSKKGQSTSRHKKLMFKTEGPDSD
How it was run: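 Gain-of-signal p53 agonism was scored from the beta-lactamase FRET ratio (460/530 nm, 405 nm excitation) in HCT116 cells treated 16 h at 37C, 5% CO2, with DMSO serving as negative control and baseline.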

[2] = TOX21_p53_BLA_p3_viability: Viability Assessment in the Tox21 HCT-116 p53 Agonism Beta-lactamase Assay, Phase 3 (AID 2283593);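 also: cells exposed to compound for 16 h before reading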
How it was run: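 HCT116 cells, 4000/well, dosed 5 h after plating by pin transfer (217-fold dilution from DMSO stock) and incubated 16 h at 37C, 5% CO2. Viability read as ATP luminescence with CellTiter-Glo after 30 min at room temperature.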

[3] = molecular target: Cellular tumor antigen p53 (Homo sapiens) (UniProt P04637); assay: TOX21_p53_BLA_p3_ratio: Tox21 HCT-116 p53 Agonism Beta-lactamase Assay, Ratio, Phase 3 (AID 2283596)
How it was run: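 HCT116 p53-bla cells (4000/well) given compound in DMSO (217-fold dilution) after 5 h, incubated 16 h at 37C. CCF4-AM substrate 2 h at room temperature; 460/530 nm emission ratio, gain fitted against DMSO.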

[4] = TOX21_p53_BLA_p4_viability: Viability Assessment in the Tox21 HCT-116 p53 Agonism Beta-lactamase Assay, Phase 4 (AID 2283597);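 also: hits lower the luminescence signal meaning cytotoxicity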
How it was run: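 Following a 16 h exposure at 37C, the treated HCT116 wells were first read for the FRET ratio. They were then lysed with CellTiter-Glo, and ATP luminescence was recorded after 30 min at room temperature.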

[5] = molecular target: Cellular tumor antigen p53 (Homo sapiens) (UniProt P04637); assay: TOX21_p53_BLA_p5_ratio: Tox21 HCT-116 p53 Agonism Beta-lactamase Assay, Ratio, Phase 5 (AID 2283599)
How it was run: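 HCT-116 p53-bla cells (4000/well) plated 5 h, dosed with compound (217-fold DMSO dilution) for 16 h at 37 C; CCF4-AM substrate 2 h at room temperature. Activity is the 460/530 nm emission ratio (405 nm excitation), fitted in gain-of-signal direction versus DMSO.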

[6] = TOX21_p53_BLA_p5_viability: Viability Assessment in the Tox21 HCT-116 p53 Agonism Beta-lactamase Assay, Phase 5 (AID 2283600)
How it was run: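 After the 460/530 nm beta-lactamase measurement, the wells received an ATP-detection luciferase reagent; signal was read 30 min later at RT. Compound treatment lasted 16 h on cells pre-incubated 5 h post-seeding.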

[7] = molecular target: Cellular tumor antigen p53 (Homo sapiens) (UniProt P04637); assay: TOX21_p53_BLA_p4_ratio: Tox21 HCT-116 p53 Agonism Beta-lactamase Assay, Ratio, Phase 4 (AID 2283601)
How it was run: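 HCT-116 p53 beta-lactamase reporter cells (4000/well) preincubated 5 h, then compound (217-fold dilution of DMSO stock) for 16 h at 37C. CCF4-AM substrate added 2 h at room temperature; 460/530 nm emission ratio fitted upward versus DMSO.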

[8] = TOX21_p53_BLA_p2_viability: Viability Assessment in the Tox21 HCT-116 p53 Agonism Beta-lactamase Assay, Phase 2 (AID 2283591);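 also: compound exposure lasted 16 h at 37 °C; actives lower the ATP signal meaning cytotoxicity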
How it was run: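 HCT116 p53-bla cells, 4000/well, dosed after 5 h plating (217-fold dilution of DMSO stocks) and incubated 16 h at 37C. Viability taken as cellular ATP by CellTiter-Glo luminescence after 30 min RT; signal loss marks cytotoxicity.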

[9] = molecular target: Thyroid hormone receptor alpha (Rattus norvegicus) + Thyroid hormone receptor beta (Rattus norvegicus) (UniProt P18113+P63059); assay: TOX21_TR_LUC_GH3_Antagonist_Followup: Tox21 GH3 Thyroid Hormone Receptor Antagonism Luciferase Follow-Up Assay (AID 2283942)
How it was run: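 Antagonist mode: GH3 cells seeded 1,500/well, compounds at 15 concentrations (92 uM to 5nM final) plus T3 at 1.0 nM final, 24 h at 37C. Luciferase read with ONE-Glo after 30 min at room temperature.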

THRA (gene 7067) = THRA (gene 7067) (UniProt P10827); assay: TOX21_TRA_COA_Antagonist_Followup_ratio: Tox21 Thyroid Hormone Receptor alpha Antagonism through Coactivator Recruitment Follow-Up Assay, Ratio (AID 2283953)
THRA (gene 7067), sequence (P10827 whole entry, looked up, the tested form may be a part): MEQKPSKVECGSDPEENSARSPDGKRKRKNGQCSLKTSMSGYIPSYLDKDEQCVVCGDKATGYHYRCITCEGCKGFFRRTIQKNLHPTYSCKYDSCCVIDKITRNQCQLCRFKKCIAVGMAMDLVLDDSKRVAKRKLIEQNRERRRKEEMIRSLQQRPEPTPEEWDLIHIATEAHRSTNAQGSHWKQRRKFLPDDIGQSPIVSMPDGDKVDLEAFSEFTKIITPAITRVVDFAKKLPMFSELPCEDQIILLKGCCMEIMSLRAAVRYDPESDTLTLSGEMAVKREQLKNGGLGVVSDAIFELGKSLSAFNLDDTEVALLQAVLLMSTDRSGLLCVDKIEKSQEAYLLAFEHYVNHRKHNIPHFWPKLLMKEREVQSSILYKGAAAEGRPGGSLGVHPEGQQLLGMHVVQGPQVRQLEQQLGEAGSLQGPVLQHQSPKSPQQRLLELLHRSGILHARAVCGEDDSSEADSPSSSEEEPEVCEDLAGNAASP
How it was run: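 This follow-up to the GH3 luciferase screen checks specificity in a cell-free format. It measures SRC-2 coactivator peptide binding to TRα LBD by TR-FRET and scores loss of ratio signal relative to DMSO.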

THRB (gene 7068) [10] = molecular target: THRB (gene 7068) (UniProt P10828); assay: TOX21_TRB_BLA_Antagonist_Followup_ratio: Tox21 Thyroid Hormone Receptor beta Antagonism Beta-lactamase (BLA) Follow-Up Assay, Ratio (AID 2283958)
THRB (gene 7068), sequence (P10828 whole entry, looked up, the tested form may be a part): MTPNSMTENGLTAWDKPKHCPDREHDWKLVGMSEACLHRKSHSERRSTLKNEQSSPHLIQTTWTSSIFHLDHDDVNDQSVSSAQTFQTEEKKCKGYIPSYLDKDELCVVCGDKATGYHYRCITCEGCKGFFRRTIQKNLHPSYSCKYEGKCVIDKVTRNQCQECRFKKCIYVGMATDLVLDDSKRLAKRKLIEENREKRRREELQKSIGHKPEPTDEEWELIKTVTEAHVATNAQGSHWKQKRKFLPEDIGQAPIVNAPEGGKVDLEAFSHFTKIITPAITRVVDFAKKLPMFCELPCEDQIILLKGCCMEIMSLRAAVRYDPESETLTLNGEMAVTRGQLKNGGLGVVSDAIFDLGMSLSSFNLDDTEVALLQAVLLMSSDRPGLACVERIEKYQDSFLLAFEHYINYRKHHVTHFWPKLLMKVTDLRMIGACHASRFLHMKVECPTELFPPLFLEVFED
How it was run: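 GAL4-DBD/human TRβ-LBD fusion in GeneBLAzer UAS-bla HEK293T cells, 3,000 cells/well in phenol red-free DMEM with 2% charcoal-stripped FBS; compounds at 11 concentrations in triplicate, 18 h at 37C. CCF4-AM substrate 2 h, 460:530 nm ratio relative to DMSO.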

THRB (gene 7068) [11] = molecular target: THRB (gene 7068) (UniProt P10828); assay: TOX21_TRB_COA_Antagonist_Followup_ratio: Tox21 Thyroid Hormone Receptor beta Antagonism through Coactivator Recruitment Follow-Up Assay, Ratio (AID 2283967)
How it was run: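 Cell-free TR-FRET: GST-TRb LBD (5.0 nM) with fluorescein-SRC-2 peptide (200 nM) and Tb anti-GST antibody (2 nM), 0.10% BSA. 520:495 nm emission ratio normalized to DMSO (0%) and T3 (100%).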

[12] = TOX21_TR_RXR_BLA_Antagonist_Followup_viability: Viability Assessment in the Tox21 Thyroid Hormone Receptor beta Retinoid X Receptor alpha (RXRa) Antagonism Beta-lactamase (BLA) Follow-Up Assay (AID 2283979)
How it was run: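 RXRa-bla HEK293T cells (2,500/well, phenol red-free DMEM, 2% charcoal-stripped FBS) were attached 5 h, then exposed to compounds at 11 concentrations in triplicate for 16 h at 37C. Viability measured by CellTiter-Glo ATP luminescence, bidirectional fitting versus DMSO.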

Measured: AC50

CC1CN1 (stereo not drawn)
inactive: [1] | [2] | [3] | [4]

C[C@]12CC[C@H]3[C@@H](CC=C4C[C@@H](O)CC[C@@]43C)[C@@H]1CC[C@@H]2O
inactive: [1] | [3] | [4] | [5] | [6]
active: [2] 43.5 µM

BrCC(Br)(Br)Br
active: [1] 84.7 µM | [3] 13.1 µM
inactive: [2] | [4] | [5] | [6] | [7]

O=C(Cl)c1ccccc1
inactive: [1] | [2] | [3] | [4] | [5] | [6] | [7]

CCCSC(=O)Cl
inactive: [8] | [6] | [7]

S=C(SSC(=S)N1CCCCC1)N1CCCCC1
inactive: [1] | [2] | [3] | [4] | [5] | [6] | [7]

c1cncc([C@@H]2CCCCN2)c1
inactive: [1] | [2]

CC(=O)[C@H]1CC[C@H]2[C@@H]3CC[C@@H]4C[C@H](O)CC[C@]4(C)[C@H]3CC[C@]12C
not listed: [8]
inactive: all other assays above
